# According to the supplement of paper PMC3334620:
# Over roughly 33,000 sequences, “E-score (-0.5 to 0.5)” has its median near -0.016; the highest 2% begin near 0.32. Many of the other results were omitted from the sample, so the highest values are more common in it than they were.
# Target: T1, Stp1 (UniProt B3LFK1)
# T1 sequence: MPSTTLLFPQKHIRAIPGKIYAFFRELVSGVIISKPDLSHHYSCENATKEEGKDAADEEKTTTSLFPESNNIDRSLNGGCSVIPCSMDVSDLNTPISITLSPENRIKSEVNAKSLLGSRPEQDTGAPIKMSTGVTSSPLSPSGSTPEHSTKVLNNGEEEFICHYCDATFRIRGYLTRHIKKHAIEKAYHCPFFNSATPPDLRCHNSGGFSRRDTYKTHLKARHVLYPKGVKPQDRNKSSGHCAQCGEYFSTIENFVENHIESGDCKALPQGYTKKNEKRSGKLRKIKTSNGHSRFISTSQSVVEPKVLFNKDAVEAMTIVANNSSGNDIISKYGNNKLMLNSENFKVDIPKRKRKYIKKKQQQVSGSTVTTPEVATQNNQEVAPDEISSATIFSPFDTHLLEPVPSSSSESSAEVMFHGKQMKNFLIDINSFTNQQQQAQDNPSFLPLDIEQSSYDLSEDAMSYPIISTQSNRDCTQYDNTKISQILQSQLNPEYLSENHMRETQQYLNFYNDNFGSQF
# Assay: PBM E-score (8-mer binding enrichment) (E-score (-0.5 to 0.5)); higher = stronger / more preferred TF binding
# Settings: protein concentration: 200 nM; construct: GST-full length
# Method: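 Universal 'all 10-mer' protein binding microarrays (Agilent AMADID 015681) probed with GST-tagged S. cerevisiae TFs (full-length or DBD) made by in vitro transcription/translation (PURExpress), about 100-200 nM. Bound TF was detected with fluorescent anti-GST. Each ungapped 8-mer (which stands for itself and its reverse complement) is scored by the PBM enrichment score (E-score), a modified Wilcoxon-Mann-Whitney statistic from -0.5 to +0.5, computed with the Universal PBM Analysis Suite. Scale: above 0.35 generally sequence-specific binding.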
row,Sequence,PBM E-score
1,CACGAGGG,-0.253
2,CCCGGCTC,-0.238
3,GCCGTTGA,0.383
4,CAGCGTTC,0.0494
5,CCTGGACA,-0.187
6,AATGGTCT,-0.0756
7,CAGCGATC,-0.127
8,CTCAGAAG,-0.0989
9,AGAGGCAT,0.242
10,CGCGCCTC,0.377
11,CCCGGCAA,0.0207
12,AAGCCGCA,0.386
13,GCGCATCC,0.0373
14,CATACGGA,0.268
15,TGCACAAA,0.0921
16,AAGGACCG,-0.117
17,CTGCCGCA,0.347
18,TGCGGCCA,0.233
19,GCGGCACC,0.477
20,GCTTCATA,0.0285
21,AGGCACCT,0.135
22,ACTCGCTG,0.0353

row,Sequence,PBM E-score
1,CTATGGTA,-0.0844
2,CATCACTC,-0.0239
3,AACAGCCG,0.255
4,CATGGCGA,-0.0243
5,CTAAGAGC,-0.0921
6,CCGGCTAC,0.0509
7,CTTAAATC,0.0764
8,AATCTACC,-0.0419
9,ATGTGGCG,0.322
10,CAACGGAA,0.123
11,ACGTGTTA,0.116
12,CCGGCAGG,-0.17
13,AAGAACGC,0.185
14,AAGGCTCA,0.16
15,CGAGGCGA,0.289
16,GGGCGAGA,-0.132
17,CGTGCCAC,0.232
18,AGGCCGTG,0.307
19,ATGGCGAC,0.0528
20,CAGACGGC,0.42
21,CGAGGCAC,0.384
22,AGCCGCGG,0.376

row,Sequence,PBM E-score
1,GAAAGGCC,0.272
2,AGGACGGA,-0.161
3,GGCACAAA,0.374
4,ACGCCTCA,0.313
5,AGCCTCGA,-0.172
6,GGGCGGCA,0.356
7,ACAGAGAA,-0.0516
8,GCCGCAGA,0.372
9,CCCGGCGA,-0.0779
10,ATCAGAGC,0.0942
11,AAGACGGA,-0.0847
12,ACGGCAAC,0.455
13,CCATGCCC,-0.0806
14,CCGTCATA,0.0738
15,CATGATTA,0.171
16,GAAAGGCA,0.376
17,CATGCCGG,0.186
18,AGAGAGAA,-0.198
19,ACTAAAGT,-0.0712
20,CACATCGG,-0.152
21,GTACGGTA,0.147
22,AGCGGGAT,0.0317

row,Sequence,PBM E-score
1,GCCTCACA,0.263
2,ACGTATGC,0.00677
3,AACGGGGG,-0.316
4,TGGCAACA,0.195
5,TAGGTGGA,-0.21
6,CAACGCCA,0.0795
7,CTTATAAA,0.115
8,GACGGCGA,0.4
9,GAACGTAA,0.0655
10,ATCGAGTG,0.141
11,AAATGCCT,0.285
12,CCTAGCTC,-0.268
13,ACGGCAGC,0.406
14,AACGGCCA,0.214
15,TAAGATGA,0.0182
16,CCATAAAG,-0.0597
17,AGTTATCG,0.106
18,GCCTCGTA,0.346
19,ACGCCTCC,-0.102
20,AAACGCCC,0.231
